Measurements reported in the supplement of paper PMC3334620.
Over roughly 33,000 sequences, “E-score (-0.5 to 0.5)” has its median near -0.015; the highest 2% begin near 0.3. The entries come from a sample that favours the highest values as a whole.

molecular target: T1, Abf1 (UniProt P14164); assay: PBM E-score (8-mer binding enrichment) (E-score (-0.5 to 0.5)); higher = stronger / more preferred TF binding; conditions: protein concentration: 200 nM; construct: GST-full length
T1 sequence: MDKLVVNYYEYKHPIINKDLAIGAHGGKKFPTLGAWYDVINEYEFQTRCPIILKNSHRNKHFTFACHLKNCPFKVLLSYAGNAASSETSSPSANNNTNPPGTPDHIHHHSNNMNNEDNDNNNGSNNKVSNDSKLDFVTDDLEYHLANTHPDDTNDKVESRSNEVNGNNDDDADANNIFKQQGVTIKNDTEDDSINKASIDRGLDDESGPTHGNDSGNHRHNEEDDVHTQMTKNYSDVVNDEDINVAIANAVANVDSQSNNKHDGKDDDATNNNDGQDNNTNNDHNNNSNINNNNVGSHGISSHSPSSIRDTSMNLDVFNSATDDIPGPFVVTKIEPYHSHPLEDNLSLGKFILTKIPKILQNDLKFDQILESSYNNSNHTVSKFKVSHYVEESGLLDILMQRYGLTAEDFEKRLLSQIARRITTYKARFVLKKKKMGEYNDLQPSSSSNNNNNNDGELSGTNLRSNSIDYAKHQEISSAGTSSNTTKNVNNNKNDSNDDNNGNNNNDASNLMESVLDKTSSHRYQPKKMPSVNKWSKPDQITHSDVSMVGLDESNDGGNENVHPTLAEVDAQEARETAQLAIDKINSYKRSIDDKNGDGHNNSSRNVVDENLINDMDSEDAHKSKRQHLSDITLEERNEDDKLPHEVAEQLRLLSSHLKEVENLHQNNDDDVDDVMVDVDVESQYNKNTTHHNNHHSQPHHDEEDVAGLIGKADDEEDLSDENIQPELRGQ
Summary of the method: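 Detection of bound protein used fluorescent anti-GST, with scans normalised by masliner. The proteins were GST-tagged yeast transcription factors applied at about 100-200 nM to universal all-10-mer Agilent arrays made double-stranded by primer extension. Each ungapped eight-base word, pooled with its reverse complement, was scored with an E-score from the Universal PBM Analysis Suite.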

Row | Sequence | PBM E-score
1 | CGATGGCG | -0.0766
2 | TAAGATGA | 0.182
3 | TGCCTCAA | -0.124
4 | ACTTCGCA | 0.0373
5 | ACTAAAAG | 0.0434
6 | TCTACCAA | -0.0268
7 | AGTGACGA | 0.422
8 | CCCGGGCC | -0.304
9 | CCTATGCA | 0.018
10 | GCTGATAA | 0.0596
11 | ATGATACC | 0.291
12 | AAGTGAGT | 0.0964
13 | CACGTCTA | 0.166
14 | AGCAGGCA | -0.114
15 | AACGAAGA | 0.188
16 | AATTATCG | 0.178
17 | CACACGAA | 0.341
18 | GACGATAC | 0.278
19 | AAGACGAG | -0.0454
20 | GCATGACA | 0.207
21 | AGACTTTG | 0.0104
22 | CCACCTGA | -0.0561
23 | AGTACTCA | -0.0128
24 | TCATGACA | 0.323
25 | AACGGGGC | -0.0372

Row | Sequence | PBM E-score
26 | ATCACGGG | 0.163
27 | GTAACTAA | -0.0125
28 | ATAACGGG | 0.0588
29 | CATCACTA | 0.351
30 | GCAGTTAA | -0.0142
31 | TACAGGCA | 0.119
32 | GTCACTAA | 0.393
33 | AGGCTCTG | -0.089
34 | CTAGGAAG | -0.18
35 | ACTCGAGA | -0.0317
36 | ATCACTTG | 0.355
37 | AGTGTCAC | 0.174
38 | GAGTATAC | 0.0804
39 | AGGGTAAT | 0.0413
40 | CGATGACC | 0.206
41 | ATTGTCAC | 0.398
42 | TAGTGAAA | -0.0802
43 | ATATCAGC | 0.00929
44 | AGACATTA | -0.0164
45 | AACACTCG | -0.00319
46 | AGTGATGC | 0.319
47 | CGTATGAA | 0.426
48 | CACGGCGG | 0.00732
49 | AGTAAATA | 0.103
50 | ATCGTGCA | 0.282

Row | Sequence | PBM E-score
51 | CCAGCACA | -0.0686
52 | ATAATGAT | 0.344
53 | ACGTATCA | 0.33
54 | CTCACTTC | -0.0359
55 | ACATCACA | 0.183
56 | CTGACAGA | 0.0348
57 | AACATTTA | 0.0911
58 | TCATTCGA | 0.129
59 | GCGAACAA | 0.0737
60 | CCGAACCG | -0.0651
61 | ACGTACGC | 0.114
62 | CACGACGA | 0.263
63 | GATATAAA | 0.22
64 | GGGCGCGA | 0.0618
65 | CTAAATTA | 0.0644
66 | AAGATCCT | 0.0788
67 | CGACGAAG | 0.357
68 | AGACGGCC | -0.0278
69 | CACCCTGG | -0.33
70 | CTGATGAA | 0.0318
71 | GCTATGCA | -0.102
72 | ATCAGGGC | -0.198
73 | ATTTATTA | 0.309
74 | CTCGTTTA | 0.0984
75 | ATTAAGCC | 0.0493

Row | Sequence | PBM E-score
76 | CCATACGG | 0.281
77 | ATAGATAC | -0.0386
78 | TAGCCCTA | -0.149
79 | AATTGTCC | -0.0973
80 | ATTAAGTA | 0.133
81 | CCTGTCTC | -0.123
82 | GGGGATCA | -0.0388
83 | CTTATCAA | 0.164
84 | ACTGACAT | 0.0708
85 | AACGGAAT | 0.15
86 | AGATAAGG | 0.00618
87 | GCTCGTGA | 0.0759
88 | GTCCCAAC | 0.0207
89 | ATGTTACG | 0.087
90 | CCGCCATC | -0.26
91 | CCCGGAAC | -0.125
92 | CACCGTAG | 0.0588
93 | CTCCTCCC | -0.201
94 | AAGAATCT | -0.115
95 | CTTATCAC | 0.369
96 | TATACGAA | 0.368
97 | AATGTACG | 0.192
98 | AAGAAAAA | -0.0775
99 | GAACGACA | 0.296
100 | AACGACAT | 0.346

Row | Sequence | PBM E-score
101 | TCTCCAAA | -0.0776
102 | CGCCCGCG | -0.0644
103 | AAACGACT | 0.152
104 | ATGACGAC | 0.265
105 | CGTCACGC | 0.145
106 | GGAGTGAC | 0.333
107 | GAGGGACA | -0.103
108 | CCTTACAC | -0.0587
109 | AAACCGAC | -0.0139
110 | AACGACAA | 0.308
111 | AGACGAAC | 0.24
112 | CCCCGGAC | -0.105
113 | ACGATACT | 0.285
114 | CAGCCGTA | 0.192
115 | CGATAAAA | 0.285
116 | GGCCATCA | -0.255
117 | AAACTCAA | 0.0218
118 | GTTTTCTA | -0.0572
119 | AGACGGCT | -0.0258
120 | CATTTTGG | 0.124
121 | CTTACGGC | -0.0264
122 | CACTGCAA | 0.0215
123 | GACATTTA | 0.0126
124 | GACGAGTC | 0.241
125 | CGGTACAA | 0.211

Row | Sequence | PBM E-score
126 | CGTATTTC | 0.316
127 | TGATGACA | 0.376
128 | CGTACATC | 0.134
129 | ATAAATTA | 0.362
130 | ACGAAGAT | 0.284
131 | GTCGTAGA | 0.278
132 | AATTAATT | 0.00666
133 | CGTCTTTC | 0.0707
134 | ACCCGAGT | -0.152
135 | TAGAAGCA | -0.0239
136 | AGTACCGG | -0.202
137 | GAATGATC | 0.32
138 | AAGGACCC | -0.134
139 | CGTATAAC | 0.366
140 | AGCGATAC | 0.202
141 | ACCTCATA | 0.195
142 | ACGTATGC | 0.014
143 | AGGTGATC | 0.276
144 | CTACGTCA | 0.146
145 | CCGATATA | 0.0343
146 | GATGATAC | 0.297
147 | ATACGGAG | 0.0972
148 | ATTTCGTG | 0.288
149 | AATTGAAG | -0.0559
150 | GATGATTA | 0.263

Row | Sequence | PBM E-score
151 | ATCATCGG | 0.116
152 | ACATGATG | 0.119
153 | CGGAAGAG | -0.212
154 | CACGAACG | 0.372
155 | CGTTATAC | 0.303
156 | TAGTGATA | 0.433
157 | CCCGTATA | 0.289
158 | ACGAAAGC | 0.356
159 | CGTGATAC | 0.23
160 | ACGACGTG | 0.232
161 | AAACCGTA | 0.221
162 | AGTTATCA | 0.302
163 | CAAGTGAC | 0.242
164 | ACGATCAC | 0.274
165 | GCCGTAAC | 0.211
166 | AGGTGATG | 0.163
167 | GCATCGCC | -0.0959
168 | CCGTACGG | 0.29
169 | CGTGTAAA | 0.314
170 | CCGTGCAA | 0.334
171 | GCGTGACA | 0.369
172 | GCCAGCCC | -0.375
173 | GTATAGGA | 0.0694
174 | CAACGTAA | -0.0145
